Each structure is given as a SMILES string. Results filed as inconclusive are left out. Active and inactive are the calls of the source. Calls come from the whole dose curve; as a rule, active = well fitted cell-killing curve with a large enough effect; inconclusive = small, poorly fitted or top-dose-only effect; inactive = no such curve, though single readings can be large or run the other way.

The values that follow come from PubChem BioAssay (NCATS).

The experiment is described as follows: qHTS of pediatric cancer cell lines to identify multiple opportunities for drug repurposing: Primary screen for Rh41 cells (AID 1347108).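 Note: series mostly up to about 46 µM; luminescence drop marks cytotoxic hits; nearly all actives have a fitted effect of over 70% in size.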 The method, boiled down:
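ATP-based luminescence (CellTiter-Glo) quantifies viability after a 48-hour exposure. Compounds are dosed across 8 or 11 final concentrations; DMSO and 2.3 µM bortezomib serve as controls.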
In general terms: In qHTS, concentration-response curves come from the screen itself.

Turning to `CCOC(=O)[C@H](CCc1ccccc1)N[C@@H](C)C(=O)N1CCC[C@H]1C(=O)O`, the outcome was inactive.
The result for `O=C(O)CCC(=O)O` reads “inactive”.
As for `CC(=O)OCC(COC(C)=O)OC(C)=O`, the entry is “inactive”.
The result for `CC(=O)Nc1ccccc1` reads “inactive”.
For `CC1CC(OC(=O)c2ccccc2O)CC(C)(C)C1` (stereo not given), the result was inactive.
As for `CCCCCCCCCCC(CO)CCCCCCCC` (stereo not given), the entry is “inactive”; as for `O=C(O)c1ccc[n+]([O-])c1`, “inactive”; as for `Nc1ccc(C(=O)Oc2ccccc2)c(O)c1`, “inactive”.
The result for `CN1CCCN=C1COC(=O)C(O)(c1ccccc1)C1CCCCC1` (stereo not given) reads “inactive”; that for `Cc1ccsc1C(=CCCN1CCC[C@@H](C(=O)O)C1)c1sccc1C`, “inactive”.
Take `CC(=O)N[C@@H](CC(C)C)C(=O)O`: the molecule was called inactive.
As for `O=C(NCCCN1CCOCC1)c1ccc(Cl)cc1`, the entry is “inactive”; as for `CC(C)c1cc2c(cc1S(=O)(=O)O)[C@@]1(C)CCC[C@@](C)(C(=O)O)[C@@H]1CC2`, “inactive”.
The result for `CCC(C)(CN(C)C)OC(=O)c1ccccc1` (stereo not given) reads “inactive”; that for `NC(N)=NS(=O)(=O)c1ccc(N)cc1`, “inactive”.
The result for `CC[C@H](C)[C@H](N)C(=O)O` reads “inactive”; that for `O=C(CCBr)N1CCN(C(=O)CCBr)CC1`, “inactive”; that for `Cc1ncc(CO)c(CN)c1O`, “inactive”.
As for `CCS(=O)(=O)CCn1c([N+](=O)[O-])cnc1C`, the result was inactive.
On to `CCCCCCCC(=O)OCC(O)CO` (stereo not given), for which the call was inactive.
The result for `CCOC(N)=O` reads “inactive”.
The result for `CCN(CC)S(=O)(=O)c1ccc(C(=O)O)cc1` reads “inactive”; that for `NC(=O)c1ccc([N+](=O)[O-])cc1Cl`, “inactive”.
Consider `Cn1c(=O)c2c(ncn2CCO)n(C)c1=O`, for which the result was inactive.
As for `CC(C)CCCC(C)CCCC(C)CCCCC(C)CCCC(C)CCCC(C)C` (stereo not given), the entry is “inactive”.
Consider `O=c1[nH]c(=O)c2ccccc2o1`, for which the outcome was inactive.
With `NS(=O)(=O)c1cc(-c2nn[nH]n2)c(NCc2cccs2)cc1Cl`, the molecule was called inactive.
For `Cc1cc(OI)c(C(C)C)cc1-c1cc(C(C)C)c(OI)cc1C`, the call was inactive.
The result for `c1ccc2[nH]ccc2c1` reads “inactive”.
Take `OCCN1C[C@H](O)[C@@H](O)[C@H](O)[C@H]1CO`: the call was inactive.
As for `O=C(O)CCCc1ccccc1`, the entry is “inactive”; as for `C[N+](C)(C)CC[N+]1(C)Cc2c(Cl)c(Cl)c(Cl)c(Cl)c2C1`, “inactive”; as for `Cc1c(NC(C)C)c(=O)n(-c2ccccc2)n1C`, “inactive”.
The result for `Nc1ccncc1N` reads “inactive”; that for `CCCNC(C)C(=O)Nc1c(C)csc1C(=O)OC` (stereo not given), “inactive”; that for `O=C(NCC(O)CO)c1c(I)c(C(=O)NCC(O)CO)c(I)c(N(CCO)C(=O)CO)c1I` (stereo not given), “inactive”.
As for `CC1(C)S[C@@H]2[C@H](NC(=O)C(C(=O)O)c3ccccc3)C(=O)N2[C@H]1C(=O)O` (stereo not given in full), the entry is “inactive”; as for `C1CCN2C[C@@H]3C[C@@H](CN4CCCC[C@@H]34)[C@H]2C1`, “inactive”; as for `CCCCCCCC(=O)OCC(COC(=O)CCCCCCC)OC(=O)CCCCCCC`, “inactive”.
As for `CCOC(=O)[C@H](CCc1ccccc1)N[C@@H](C)C(=O)N1Cc2cc(OC)c(OC)cc2C[C@H]1C(=O)O`, the molecule was called inactive.
For the molecule `Cc1cc(C)c(NC(=O)CN(CC(=O)O)CC(=O)O)c(C)c1Br`, the outcome was inactive.
In the case of `Cc1c(N(C)C)c(=O)n(-c2ccccc2)n1C`, the outcome was inactive.
The result for `Nc1c2c(nc3c1CCC3)CCCC2` reads “inactive”; that for `CC(=O)N1C[C@H](O)C[C@H]1C(=O)O`, “inactive”.
The result for `CC(=O)NCc1c(I)c(NC(C)=O)c(I)c(C(=O)O)c1I` reads “inactive”.
Turning to `CN/C(=C\[N+](=O)[O-])NCCSCc1csc(CN(C)C)n1`, the molecule was classed as inactive.
As for `COc1cc(O)cc(O)c1`, the entry is “inactive”; as for `Nc1ccc(S(=O)(=O)c2ccc(N)cc2)cc1`, “inactive”.
The result for `CC(=O)Nc1ccc(OCCOCCOc2ccc(NC(C)=O)cc2)cc1` reads “inactive”.
As for `CCOc1ccccc1O[C@H](c1ccccc1)[C@H]1CNCCO1`, the entry is “inactive”.
As for `CCN(CC)CCc1nc(-c2ccccc2)no1`, the molecule was called inactive.
The result for `Nc1ncnc(Nc2ccccc2)n1` reads “inactive”; that for `NS(=O)(=O)c1cc2c(cc1C(F)(F)F)NCNS2(=O)=O`, “inactive”; that for `CC(=O)Oc1cccc(O)c1`, “inactive”.
The result for `COc1ccc(C(=O)N2CCN(CC(=O)N3CCOCC3)CC2)cc1` reads “inactive”; that for `CC(=O)OC[C@H]1O[C@@](COC(C)=O)(O[C@H]2O[C@H](COC(C)=O)[C@@H](OC(C)=O)[C@H](OC(C)=O)[C@H]2OC(C)=O)[C@@H](OC(C)=O)[C@@H]1OC(C)=O`, “inactive”.
As for `Cc1ccsc1/C=C/C1=NCCCN1C`, the entry is “inactive”; as for `CCCCCCCCCCCCCCCCC(C(=O)O)C(O)(CC(=O)O)C(=O)O` (stereo not given), “inactive”.
Take `CC1CCc2cc(F)cc3c(=O)c(C(=O)O)cn1c23` (stereo not given): the call was inactive.
Regarding `CC(=O)SC[C@@H](Cc1ccccc1)C(=O)NCC(=O)OCc1ccccc1`, the result was inactive.
The result for `COc1ccc(O)cc1` reads “inactive”; that for `O=C(O)[C@@H]1[C@H]2C[C@H]3c4[nH]c5ccccc5c4CCN3C[C@@H]2CC[C@@H]1O`, “inactive”; that for `O=C1c2ccccc2S(=O)(=O)N1CCCCN1CCN(c2ncccn2)CC1`, “inactive”.
The result for `NC(=O)CC[C@@H](N)C(=O)O` reads “inactive”; that for `O=C(/C=C/c1ccccc1)OCc1ccccc1`, “inactive”; that for `CCCCCC(N)=O`, “inactive”.
As for `CN1CCN(C(=O)C2CCCCC2)CC1`, the entry is “inactive”.
Turning to `CC(=O)N(CC(O)CO)c1c(I)c(C(=O)NCC(O)CO)c(I)c(C(=O)NCC(O)CO)c1I` (stereo not given), the outcome was inactive.
As for `CC[C@]12CCCN3CCc4c(n(c5ccccc45)[C@@](O)(C(=O)OC)C1)[C@@H]32`, the entry is “inactive”.
For `O=C1c2cccc(O)c2C(=O)c2c(O)cccc21`, the call was inactive.
